# Data as given in PubChem BioAssay AID1445 (SRMLSC, 2008).
# In all, about 220,000 compounds went through this assay and about 910 (0.41%) were called active. Only a selection was taken, and actives are over-represented in it overall. Entries with a potency or affinity are not part of this list. Unmarked numbers belong to inactive results.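 Rule for the calls: active = primary inhibition above the hit cutoff, then over 50% inhibition at one or more dose response concentrations (cut at about 23% in these data, passing the limit was not always enough); inconclusive = conflicting primary data, or primary hits not chosen for dose response; inactive = low primary inhibition, or under 50% at every dose.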
# Target: Aminopeptidase N (Plasmodium falciparum (isolate 3D7)) (UniProt O96935)
# Sequence (O96935 whole entry, looked up): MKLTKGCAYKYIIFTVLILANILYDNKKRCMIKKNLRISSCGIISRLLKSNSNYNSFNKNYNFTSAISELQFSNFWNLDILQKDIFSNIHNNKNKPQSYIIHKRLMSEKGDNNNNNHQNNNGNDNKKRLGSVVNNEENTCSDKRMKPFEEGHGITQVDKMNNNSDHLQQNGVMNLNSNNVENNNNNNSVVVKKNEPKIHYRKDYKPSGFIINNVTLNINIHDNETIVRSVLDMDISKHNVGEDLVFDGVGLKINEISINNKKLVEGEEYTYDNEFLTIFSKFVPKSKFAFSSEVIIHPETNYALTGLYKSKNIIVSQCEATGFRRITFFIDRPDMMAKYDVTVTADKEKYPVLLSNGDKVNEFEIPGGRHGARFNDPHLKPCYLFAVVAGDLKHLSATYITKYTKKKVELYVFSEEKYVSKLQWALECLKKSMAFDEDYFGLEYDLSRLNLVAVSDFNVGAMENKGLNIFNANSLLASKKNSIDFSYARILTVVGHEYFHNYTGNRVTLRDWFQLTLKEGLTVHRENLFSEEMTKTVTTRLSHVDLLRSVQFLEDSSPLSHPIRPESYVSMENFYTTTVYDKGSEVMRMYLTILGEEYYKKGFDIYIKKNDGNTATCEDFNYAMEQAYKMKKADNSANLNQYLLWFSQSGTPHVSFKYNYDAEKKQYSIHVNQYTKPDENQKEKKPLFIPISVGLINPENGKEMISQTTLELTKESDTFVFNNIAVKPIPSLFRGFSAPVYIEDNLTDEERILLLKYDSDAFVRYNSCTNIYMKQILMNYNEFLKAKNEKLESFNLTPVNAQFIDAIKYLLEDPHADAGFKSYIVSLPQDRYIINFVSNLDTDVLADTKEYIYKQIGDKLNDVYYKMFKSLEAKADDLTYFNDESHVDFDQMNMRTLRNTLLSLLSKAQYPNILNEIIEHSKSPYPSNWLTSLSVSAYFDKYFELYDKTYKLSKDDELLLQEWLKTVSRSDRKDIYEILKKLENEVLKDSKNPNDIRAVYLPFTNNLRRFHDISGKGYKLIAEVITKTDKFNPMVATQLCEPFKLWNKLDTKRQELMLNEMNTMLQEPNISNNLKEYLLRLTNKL
# Test: malaria alanyl aminopeptidase activity blockers – biochemical, fluorogenic H-Leu-NHMec substrate, 1536-well (AID 1445);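 note: plate controls were DMSO full reaction for no effect and no enzyme background for full effect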
# Conditions: recombinant M1AAP, H-Leu-NHMec fluorogenic kinetic assay; at 30 µM, active compounds read high unless noted
row,Compound,inhibition
1,Cc1nc2ccccc2c2oc(C(=O)N3CCN(C(=O)c4ccco4)CC3)cc12,25.5% (active)
2,CN1C(=O)S/C(=C\c2ccccc2OCc2ccc(C(=O)O)cc2)C1=O,18.7%
3,COc1ccc(N2CCN(CC(=O)N3CCC(C)CC3)CC2)cc1,24.4% (active)
4,CC1CCc2nc3ccc(S(=O)(=O)N4CCC(C(=O)N5CCCCC5)CC4)cc3c(C(=O)O)c2C1 (centres undefined),7.8%
5,Cc1cc2cc(CCNC(=O)c3ccc(S(=O)(=O)N4CCOCC4)cc3)c(=O)[nH]c2cc1C,0.05%
6,Cc1cccn2c(=O)c3cc(C(=O)NCc4cccnc4)c(=N)n(C(C)C)c3nc12,0.19%
7,Cc1oc2c(CN3CCOCC3)c(O)ccc2c(=O)c1-c1ccc(Cl)cc1,7.87%
8,CCN(CC)Cc1oc(CO)cc(=O)c1O,5.8%
9,O=C(CCn1c(=O)oc2ccccc21)Nc1ccc2c(c1)OCCO2,-5.19%
10,CCn1c(NC(=O)c2cccs2)c(-c2cccs2)c(=O)c2ccccc21,27% (active)
11,O=C(NC1CCN(C(=S)NCCc2ccccc2)CC1)C1CCCCC1,-6.9%
12,CC(C)(C)NC(=O)CN(Cc1ccc2c(c1)OCO2)C(=O)CCC(=O)Nc1nccs1,3.84%
13,O=C(NCc1ccccn1)C(=O)NCc1ccccn1,5.31%
14,Cc1ccc(-c2nnn(CC(=O)N(Cc3ccco3)C(C(=O)NC3CCCC3)c3cccs3)n2)o1 (centres undefined),0.46%
15,CCN=C1SC(CC(=O)NCCc2ccc(OC)c(OC)c2)C(=O)N1CC (centres undefined),-3.87%
16,CCOC(=O)C1=C(CN2CCSCC2)NC(=O)NC1c1ccc2c(c1)OCO2 (centres undefined),-5.96%
17,Cc1ccc(-c2[nH]ncc2/C=C(\C#N)C(=O)NC2CCCCC2)cc1,24.9% (active)
18,COc1ccc(C(=O)NNC(=O)Nc2ccc(C)cc2)cc1,-2.61%
19,O=C(CNC(=O)c1ccc(F)cc1)Nc1ccccc1C(F)(F)F,-1.13%
20,O=S(=O)(Nc1ccc2c(c1)OCCO2)c1cccs1,-2.25%

row,Compound,inhibition
1,C=CCOC(=O)C(=O)/C=C/c1csc2ccccc12,1.93%
2,O=C(Cn1cnc([N+](=O)[O-])n1)N/N=C/c1ccccc1O,0.91%
3,Cn1c(C(=O)NC2CCCCC2)cc2c(=O)n(C)c3ccccc3c21,-0.49%
4,O=C(Cc1ccc(-c2ccccc2)cc1)NCc1ccccc1,-0.4%
5,O=c1oc2cc(O)ccc2c2c1CCCC2,10.5%
6,O=C(O)CCC(=O)N1N=C(c2ccccc2)CC1c1ccc2nccnc2c1 (centres undefined),12%
7,N#C/C(=C/c1ccncc1)c1nc2ccccc2s1,-2.18%
8,COc1cc(/C=C/C(=O)O)cc(S(=O)(=O)Nc2cccc(SC)c2)c1OC,9.82%
9,COc1ccc(C(C(=O)NC2CCCCC2)N(C(=O)c2sc(C)nc2C)c2ccccc2)cc1 (centres undefined),-2.38%
10,Cc1cc(C)cc(NC(=O)C(OC(=O)c2cccs2)c2ccccc2)c1 (centres undefined),3.45%
11,COCCn1c(-c2ccco2)nc2nc3ccccc3nc21,22.9%
12,O=c1[nH]c2ccc(Cl)cc2c(-c2ccccc2)c1SC(=S)N1CCOCC1,44%
13,CC1=C(C(=O)N2CCN(c3cc(C)ccc3C)CC2)C2(CCC(C)CC2)OC1=O (centres undefined),0.75%
14,O=C(O)c1cccc(S(=O)(=O)Nc2ccc3oc(=O)sc3c2)c1,89.5%
15,NS(=O)(=O)c1ccc(CCNC(=O)c2ccc(S(=O)(=O)N3CCCCC3)cc2)cc1,15.2%
16,Cn1c(=O)c2c(nc(NCc3ccccc3)n2CC(=O)NCc2ccccc2)n(C)c1=O,-6.75%
17,Cn1c(=O)c(C(=O)COC(=O)c2cc(-c3ccccc3)nc3ccccc23)c(N)n(Cc2ccccc2)c1=O,3.89%
18,CSc1nc2ncc(-c3ccsc3)c(N)n2n1,7.33%
19,COc1cccc(C(=O)Nc2cc(C(=O)NCCc3ccccc3)ccc2Cl)c1,24.9% (active)
20,CCn1c2ccccc2c2nnc(SCC(=O)Nc3cc(C)on3)nc21,1.82%

row,Compound,inhibition
1,O=C(CCNS(=O)(=O)c1cccc2nsnc12)NCc1ccco1,3.34%
2,Cc1cccc(OCC(=O)Nc2cccc(-c3nnc(-c4ccccc4)o3)c2)c1C,24% (active)
3,CCC(=O)N1CCN(C(C)=O)C1c1ccccc1 (centres undefined),-1.61%
4,COc1cccc(C(=O)NN2C(=O)C3C4C=CC(O4)C3C2=O)c1 (centres undefined),6.4%
5,O=C(COC(=O)c1cc(NS(=O)(=O)c2cccs2)ccc1O)Nc1ccc(F)c(F)c1F,6.76%
6,Cc1ccc2[nH]c(=O)c(CN3CCCCC3)c(-c3ccccc3)c2c1,-7.69%
7,CCOC(=O)CC(NC(C)=O)c1ccc([N+](=O)[O-])cc1 (centres undefined),2.95%
8,Cc1ccc(C)c(CS(=O)(=O)c2cn(CC(=O)N3CCC(C)CC3)c3ccccc23)c1,9.18%
9,O=c1c(-c2c(O)cc(O)c3c(=O)cc(-c4ccc(O)cc4)oc23)c(-c2ccc(O)cc2)oc2cc(O)cc(O)c12,12%
10,Nc1cccc(-c2nc3ccc(N)cc3s2)c1,8.49%
11,CCCCc1nc(Cl)c(C#N)c2c1CSC(C)(C)C2,0.12%
12,O=C(NCCCc1ccccc1)c1ccncc1,-1.01%
13,COC(C[C@@H](O)CC(=O)[C@@H](C)OCc1ccccc1)OC,-6.94%
14,O=C(O)CCc1ccc(-c2ccccc2)n1NC(=O)c1sc2ccccc2c1Cl,24.7% (active)
15,Cc1cccc(NC(=S)NCCc2ccc3c(c2)OCCO3)c1C,0.53%
16,Cc1cc2oc(=O)cc(CN3CCC(C)CC3)c2c(C)c1Cl,8.55%
17,CCC(c1nnnn1Cc1ccco1)N(Cc1cc2cc(OC)ccc2[nH]c1=O)C1CCCCC1 (centres undefined),14.1%
18,CC(=O)NS(=O)(=O)c1ccc(N=c2ssc3c2-c2cc(C)ccc2NC3(C)C)cc1,9.04%
19,CCS(=O)(=O)N1CCCC(C(=O)NCc2ccc3c(c2)OCO3)C1 (centres undefined),1.85%
